Experimental data taken from PubChem BioAssay AID588579 (National Center for Advancing Translational Sciences (NCATS), 2011).
Out of some 400,000 compounds screened, about 2,200 (0.55%) were called active. About 1% were inconclusive and are not listed. The sample holds actives, similar compounds and a random draw of the others, so the mix is not that of the screen. A number with no mark means an inactive call. The call rests on the fitted dose curve; in most records, active means well fitted inhibition curve with a large enough effect; inconclusive means small, poorly fitted or top-dose-only effect, or another doubt; inactive means no such curve, though single readings can be large or run the other way.

Target: DNA polymerase kappa (Homo sapiens) (UniProt Q9UBT6)
Experiment: qHTS for Inhibitors of Polymerase Kappa
Settings: purified Pol kappa, fluorescent DNA synthesis assay, 10 min; series mostly up to 107 µM; activity, negative = inhibition: at the top concentration
Method in brief: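 10 nM Pol kappa was preincubated with compounds for 15 min at room temperature. Reaction started with 50 nM (final) substrate. Fluorescence read kinetically at 0 and 10 min.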
On the % scale 0 is the no-effect control and ±100 the full control effect; potency means the concentration at half of the fitted maximal effect.

Chain of DNA polymerase kappa (Homo sapiens) (Q9UBT6 whole entry, looked up): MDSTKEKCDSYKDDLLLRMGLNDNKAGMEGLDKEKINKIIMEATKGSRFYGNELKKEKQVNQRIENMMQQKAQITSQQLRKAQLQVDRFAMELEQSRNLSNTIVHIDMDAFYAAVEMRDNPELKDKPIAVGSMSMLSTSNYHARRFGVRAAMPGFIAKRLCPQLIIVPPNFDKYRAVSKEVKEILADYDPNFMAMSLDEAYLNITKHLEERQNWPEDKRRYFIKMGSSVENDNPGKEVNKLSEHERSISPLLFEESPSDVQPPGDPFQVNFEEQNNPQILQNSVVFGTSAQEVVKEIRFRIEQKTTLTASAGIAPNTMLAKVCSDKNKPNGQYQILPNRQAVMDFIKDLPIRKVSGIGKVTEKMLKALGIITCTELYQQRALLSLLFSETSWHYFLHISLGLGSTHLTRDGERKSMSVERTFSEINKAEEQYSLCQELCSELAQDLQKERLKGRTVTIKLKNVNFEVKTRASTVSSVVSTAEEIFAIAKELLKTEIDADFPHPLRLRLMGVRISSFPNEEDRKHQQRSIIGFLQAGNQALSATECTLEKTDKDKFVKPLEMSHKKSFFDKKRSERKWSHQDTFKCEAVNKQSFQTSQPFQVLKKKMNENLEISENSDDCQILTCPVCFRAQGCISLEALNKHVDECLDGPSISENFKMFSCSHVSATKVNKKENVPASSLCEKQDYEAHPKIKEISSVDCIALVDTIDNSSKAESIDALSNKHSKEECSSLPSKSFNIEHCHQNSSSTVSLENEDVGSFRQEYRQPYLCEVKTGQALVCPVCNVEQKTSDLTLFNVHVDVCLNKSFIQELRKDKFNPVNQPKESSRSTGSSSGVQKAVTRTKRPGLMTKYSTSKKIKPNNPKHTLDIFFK

Row | Structure (SMILES) | activity, negative = inhibition | Potency
1 | CC1CCN(C(=O)COC(=O)CCC(=O)c2cccs2)CC1 | -7.82% | 
2 | COc1ccc(S(=O)(=O)N2CCN(CC(=O)N3CCOCC3)CC2)cc1OC | -0.432% | 
3 | c1ccc2c(Nc3ccncc3)nc(-c3ccoc3)nc2c1 |  | 28.2 µM (active)
4 | Cc1ccc(S(=O)(=O)N2CCCC2C(=O)OCc2nc3sc(C)c(C)c3c(=O)[nH]2)cc1 (stereo not given) | -2.3% | 
5 | COc1ccc(C(=O)N2CCC3(CC2)CCN(c2ccccn2)CC3)cc1 | 14.4% [at 60.1 µM] | 
6 | Clc1ccccc1CSc1nncn2c1cc1occc12 | -18.1% | 
7 | FC(F)(F)c1ccccc1-c1nc(-n2ccnc2)c2ccccc2n1 | 0.364% [at 60.1 µM] | 
8 | C=C[C@](C)(O)CCC1C(=C)CCC2[C@@](C)(CO)CCC[C@@]12C (stereo not given in full) | -3.85% [at 60.1 µM] | 
9 | CC(C)=CCC[C@]1(C)[C@@H](CC=C(C)C)C[C@@]2(CC=C(C)C)C(=O)[C@]1(C(=O)C(C)C)C(=O)C(CC=C(C)C)=C2O | -7.28% [at 19.4 µM] | 
10 | CC(=O)Oc1c2c(c3c(c1CC=C(C)C)O[C@@]14C(=CC5CC1C(C)(C)OC4(C/C=C(\C)C(=O)O)C5=O)C3=O)OC(C)(CCC=C(C)C)C=C2 (stereo not given in full) |  | 31.6 µM (active)
11 | NC[C@@H]1O[C@H](O[C@@H]2[C@H](O[C@@H]3O[C@H](CO)[C@@H](COC[C@H]4O[C@@H](CN)[C@@H](O)[C@@H](O)[C@@H]4N)[C@@H]3O)[C@@H](O)[C@@H](N)C[C@H]2N)[C@@H](N)[C@H](O)[C@@H]1O | -0.462% [at 12 µM] | 
12 | CC(=O)c1ccc(S(=O)(=O)N2CCN(C(=O)/C=C/c3ccc4ccccc4n3)CC2)cc1 |  | 79.4 µM (active)
13 | Cc1cccc(C)c1NC(=O)NC1=CCCN1C | 0.19% [at 19.4 µM] | 
14 | O=C1C(c2[nH]c3ccccc3c2O)=Nc2ccccc21 | -10.8% [at 19.4 µM] | 
15 | CC(C)[C@H](CO)Nc1nc(Nc2cc(N)cc(Cl)c2)c2ncn(C(C)C)c2n1 | -6.51% [at 19.4 µM] | 
16 | Cc1nnc2n1N=C(c1ccc3c(c1)NC(=O)CO3)CS2 | 5.52% | 
17 | CCc1nnc(NC(=O)CCC(=O)NCc2ccccc2OC)s1 | -16.7% | 
18 | Cc1cc(/C=N/Nc2ccc([N+](=O)[O-])cn2)c(C)n1-c1cccc(C(=O)O)c1 |  | 70.8 µM (active)
19 | C=C1C=C(C)n2ncc(C(=O)Nc3ccccc3O)c2N1 | -24.3% | 
20 | COc1cccc(NC(=O)COC(=O)c2ccc3ccccc3n2)c1 | -11.1% | 
21 | COc1cccc(NC(=O)COC(=O)/C=C/c2ccco2)c1 |  | 79.4 µM (active)
22 | COc1ccc(-c2nc3cnc(OC)nc3n(Cc3ccc(F)cc3)c2=O)cc1 | 1.16% [at 60.1 µM] | 
23 | CC(C)[C@H]1CC[C@@H](C)C[C@H]1O | -5.92% [at 19.4 µM] | 
24 | COc1ccccc1-c1cc(NCc2cccs2)ncn1 | 4.13% [at 60.1 µM] | 
25 | COCCNc1ncnc2ccc(-c3cccnc3)cc12 | 6.7% [at 60.1 µM] | 

Row | Structure (SMILES) | activity, negative = inhibition | Potency
26 | NNc1nnc(NN)c2ccccc12 | 2.28% [at 19.4 µM] | 
27 | Cc1csc(NCC(=O)c2c[nH]c3ccccc23)n1 | -40.6% | 
28 | OCCNc1ncnc2oc(-c3ccco3)c(-c3ccco3)c12 |  | 11.2 µM (active)
29 | Oc1ccc2c(c1)OCC1c3cc4c(cc3OC21)OCO4 (stereo not given) | -7.99% [at 60.1 µM] | 
30 | COCCNC(=O)Nc1ccc2nc(-c3ccco3)c(-c3ccco3)nc2c1 |  | 3.16 µM (active)
31 | COc1cc2c(cc1OC)CC(=O)N(CCCN(C)C[C@H]1Cc3cc(OC)c(OC)cc31)CC2 | 3.96% [at 19.4 µM] | 
32 | O=C(COC(=O)c1cc(S(=O)(=O)N2CCOCC2)ccc1Cl)NCCc1ccccc1 | -3.4% | 
33 | O=C(Nc1ccccc1)c1ccccc1OCc1ccccc1 | -8.48% | 
34 | COc1ccc(/C=C/c2ccnc3ccccc23)cc1OC | -24% | 
35 | C=C(C)C(=O)Nc1cccc(C2=NOC3(C2)C[C@H](C(N)=O)N(C(=O)C(c2ccccc2)c2ccccc2)C3)c1 (stereo not given in full) |  | 25.1 µM (active)
36 | CC(=O)Nc1ccc(S(=O)(=O)NC2(C(F)(F)F)C(=O)Nc3c2c(=O)[nH]c(=O)n3Cc2ccccc2)cc1 (stereo not given) | -24.4% | 
37 | O=C(CSC(=S)N1CCCCC1)c1c(F)cccc1F | 7.44% | 
38 | COc1cccc(N2CC(NC(=O)/C=C\c3ccccc3)CC2=O)c1 (stereo not given) | -8.26% [at 60.1 µM] | 
39 | Cc1ccccc1NC(=O)Cn1c(=O)n(CCc2ccccc2)c(=O)c2ccccc21 | 2.94% | 
40 | Cc1cccc(CNc2ccnc(-c3cccnc3)n2)c1 | -9.88% [at 60.1 µM] | 
41 | COc1ccc(CC(=O)Nc2sc(Cc3ccccc3)c(C)c2C(N)=O)cc1 | -3.59% | 
42 | COc1ccc(-n2c(SCC(=O)NCc3ccco3)nnc2-c2c[nH]c3ccccc23)cc1 | -8.14% | 
43 | Cc1cc(C)c2nc(-c3ccco3)cc(C(=O)O)c2c1 |  | 22.4 µM (active)
44 | CSc1n[nH]c(-c2ccco2)n1 | -8.42% | 
45 | Cc1ccc(C(=O)N/C(=C\c2ccco2)C(=O)NC2CCS(=O)(=O)C2)cc1 (stereo not given) | -2.02% | 
46 | Cc1ccc(Nc2nnc(-c3ccc(C)c(S(=O)(=O)N4CCCCC4)c3)c3ccccc23)cc1 | 2.95% | 
47 | C=CCOC(=O)C(=C)C | 16.8% [at 60.1 µM] | 
48 | N#Cc1ccc[n+](CC(=O)c2ccc(F)cc2)c1 | 1.76% | 
49 | Cc1ccc(-c2nnc(SCC(=O)NCc3ccccc3)nc2-c2ccc(C)cc2)cc1 | -7.44% [at 60.1 µM] | 
50 | Cc1ccc(-c2nnc(Nc3ccc(C(=O)N(C)C)cc3)c3ccccc23)cc1S(N)(=O)=O | -16% | 
